An excerpt weighted towards active compounds, which were near 10% of everything screened.
IMPase cell inh – IMPase inhibition in cells | P97697 | 120,000 tested, under 10 active | CHO-M1 cells, IP1 accumulation, HTRF TR-FRET ratio | inhibition (IP1 accumulation), % at 46.1 µM; active = well fitted curve in the direction sought with a large enough effect in the signal ratio, not every such curve was filed as active; inconclusive = small, poorly fitted or top-dose-only effect, or a change in a side signal; inactive = no such curve, though single readings can be large or run the other way; the % refers to the signal ratio;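 note: cells stimulated with carbachol in lithium chloride buffer; plate controls were DMSO basal wells for no effect and reference inhibitor wells for full effect; higher means more IMPase inhibition seen as more IP1 and lower FRET ratio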
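Cellular IMPase inhibition is scored as a rise in cytosolic IP1, detected by competitive TR-FRET between d2-labelled IP1 and a europium anti-IP1 antibody. M1-expressing CHO cells were stimulated with carbachol for 30 min at 37C, with lithium (50 mM LiCl) present in the buffer.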
HPGD block – HPGD (human) dehydrogenase inhibition; P15428; purified HPGD, NADH fluorescence kinetic, PGE2 substrate; Potency, µM, without a hit: at the highest dose activity change, negative = inhibition, most hits filed as inhibitors; 150,000 compounds, 4.3% hits; note: potency is the fitted concentration of half-maximal effect
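NADH formation kinetics: reaction with 30 uM PGE2 and 1 mM NAD+ (final), 20 nM enzyme, Tris-HCl pH 8 with Tween 20, after 15 min compound preincubation at room temperature. Fluorescence change, last versus first of five reads.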
ALDH1A1 block – blocks purified human ALDH1A1 activity; P00352; Purified ALDH1A1, NADH fluorescence, propionaldehyde substrate; Potency, µM (series often up to 75.3 µM), inactives show at the top dose activity, negative = inhibition, actives largely listed as inhibitors; 220,000 compounds, 7.3% hits; AID 1030;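 note: potency is the fitted concentration of half-maximal effect; plate controls were no enzyme wells and a reference inhibitor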
Target sequence (P00352 whole entry, looked up): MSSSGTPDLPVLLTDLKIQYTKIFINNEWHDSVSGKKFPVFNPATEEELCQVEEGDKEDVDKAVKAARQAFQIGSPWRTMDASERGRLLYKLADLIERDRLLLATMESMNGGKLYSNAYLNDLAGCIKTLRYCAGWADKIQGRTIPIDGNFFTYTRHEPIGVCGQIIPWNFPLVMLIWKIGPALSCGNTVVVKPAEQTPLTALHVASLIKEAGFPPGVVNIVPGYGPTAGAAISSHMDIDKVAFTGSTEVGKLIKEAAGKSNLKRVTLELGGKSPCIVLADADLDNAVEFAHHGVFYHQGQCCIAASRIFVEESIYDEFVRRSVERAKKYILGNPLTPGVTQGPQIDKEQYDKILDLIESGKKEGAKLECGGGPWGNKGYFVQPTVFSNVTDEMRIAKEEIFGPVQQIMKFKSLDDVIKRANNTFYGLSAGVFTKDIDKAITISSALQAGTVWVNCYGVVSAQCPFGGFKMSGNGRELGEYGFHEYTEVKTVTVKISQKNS
KinaseGlo FLuc – Kinase-Glo luciferase inhibition (counter-screen); 200,000 compounds, 0.28% hits; AID 1379; Potency, µM (series often up to 38.3 µM), without a hit: top-dose activity change, negative = inhibition, most hits filed as inhibitors; Kinase-Glo luciferase, ATP luminescence, 8 min; active = well fitted inhibition curve with a large enough effect; inconclusive = small, poorly fitted or top-dose-only effect; note: potency is the fitted concentration of half-maximal effect; nearly all actives have a fitted effect of over 60% in size
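Recombinant Kinase-Glo luciferase, 10 uM ATP (linear range), luciferin; imidazole pH 7.2 / KCl / MgCl2 / Tween / BSA buffer; 8 min RT; luminescence.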
PNC inhibitor – blocks assembly of the perinucleolar compartment; 140,000 compounds, 3.1% hits; PC3M PTB-GFP, PNC prevalence imaging, 16 h; active compounds read low; activity change (PNC), negative = inhibition, % at 10 µM;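 active = readout at or below -70, meaning at least 70% loss of cells showing the perinucleolar compartment, a nuclear body marking cancer cells; inconclusive = readout between -30 and a set limit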;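 note: plate controls were DMSO wells for no effect and camptothecin positive control wells for full effect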
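Compounds are pinned in duplicate onto adhered PC3M cells stably expressing GFP-tagged PTB and incubated 16 h at 37 C. Cells are then fixed, nuclei stained with Hoechst, and PNC-positive cells counted.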
Lamin A splicing – changes lamin A minigene splicing in HeLa cells; 200,000 compounds, 0.01% hits; AID 1487; HeLa LMNA splicing GFP/RFP minigene ratio, 48 h; Potency, µM (highest dose often 46.1 µM), for the others: at the highest dose ratio change, negative = inhibition, most hits filed as inhibitors; active = well fitted inhibition curve with a large enough effect in the signal ratio, with a control signal flat, not every such curve was filed as active; inconclusive = small, poorly fitted or top-dose-only effect, or effect the other way, or a change in a side signal; the % refers to the signal ratio; note: potency is the fitted concentration of half-maximal effect
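S3 HeLa stable clones carrying a lamin A-EGFP splicing minigene plus DsRed2 were seeded at 600 cells/well in Opti-MEM with 2% FBS, pin-dosed and incubated 48 h at 37°C. Acumen cytometry (488 nm) gave the GFP/RFP total-intensity ratio.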
Numbers without * were called inactive; [ ] = another dose, or the depositor's remark. Unless noted, calls come from the whole dose curve; as a rule, active = well fitted inhibition curve with a large enough effect (not every such curve was filed as active); inconclusive = small, poorly fitted or top-dose-only effect, or another doubt; inactive = no such curve, though single readings can be large or run the other way. Unless noted, % is set by controls: 0 for no effect and ±100 for the full control effect.

Screening c1ccc(-c2noc(-c3ccc4c(c3)OCO4)n2)cc1 returned ALDH1A1 block 7.6% and KinaseGlo FLuc 10µM*.
`CCc1ccc(NC(=S)Nc2cccc3cnccc23)cc1` gave ALDH1A1 block 11.2µM*, KinaseGlo FLuc 2.4% and Lamin A splicing -7.9%[9.22 µM].
`CC(C)(C)C1CCc2c(sc(NC(=O)CCC(=O)O)c2C(=O)Nc2ccccc2C(F)(F)F)C1` (centres undefined) gave IMPase cell inh 6.4.
Screening COc1ccc(C(=O)C2CCCN(C(=O)CCc3ccccn3)C2)c(C)c1 (centres undefined) returned ALDH1A1 block 7.4% and KinaseGlo FLuc 3.8%.
Screening Cc1cc2c(cc1Cl)C(c1ccc3c(c1)OCO3)CC(=O)O2 (centres undefined) returned HPGD block -6.1%, ALDH1A1 block 9.2% and KinaseGlo FLuc 1.0%[39.9 µM].
Screening CSc1ccc(/C=C(\C(=O)O)c2ccc(S(=O)(=O)N3CCCCC3)s2)cc1 returned IMPase cell inh 1.6, HPGD block 15.6%, ALDH1A1 block -13.9%, KinaseGlo FLuc 1.2%, PNC inhibitor 15.3 and Lamin A splicing -22.4%.
Screening C1COC1 returned HPGD block -6.1% and ALDH1A1 block 9.3%.
Fc1ccc(-n2c(-c3ccc4c(c3)OCO4)n[nH]c2=S)cc1Cl was read as IMPase cell inh -12.0, HPGD block 10µM*, ALDH1A1 block inconclusive, KinaseGlo FLuc 0.9%, PNC inhibitor -8.5 and Lamin A splicing -12.6%.
CCCCNC(=O)CSc1nc2ccccc2n1S(=O)(=O)c1ccc(Cl)cc1 was read as IMPase cell inh -2.1, HPGD block 2µM*, ALDH1A1 block 13.7%, KinaseGlo FLuc 4.1%, PNC inhibitor -119.3* and Lamin A splicing -4.2%.
`C/C(=N\NC(N)=O)C1(C)CCCCC1` gave IMPase cell inh 0.5, HPGD block -9.6%, ALDH1A1 block 25.1µM*, KinaseGlo FLuc 0.9%, PNC inhibitor 22.8 and Lamin A splicing 13.6%.
`CN(C)S(=O)(=O)c1ccc2c(c1)nc(CCC(=O)Nc1ccc3c(c1)OCO3)n2C` gave HPGD block -15.6%, ALDH1A1 block 5.01µM*, KinaseGlo FLuc -7.6%, PNC inhibitor 29.2 and Lamin A splicing inconclusive.
CCn1ccc2cc(S(=O)(=O)N3CCCN(C(=O)NCC(C)C)CC3)ccc21 was read as Lamin A splicing 4.9%[46 µM].
For Cc1ccc(Cn2nnc3c(=O)n(CC(=O)NCc4ccco4)cnc32)cc1 the results were IMPase cell inh 11.3, HPGD block inconclusive, ALDH1A1 block -2.5%, KinaseGlo FLuc -7.2%, PNC inhibitor -12.4 and Lamin A splicing -27.3%.
C=CCn1c(SCC(=O)c2ccc(Cl)cc2)nnc1-c1ccc2c(c1)OCO2 was read as HPGD block 8.91µM*, ALDH1A1 block inconclusive, KinaseGlo FLuc -2.3%, PNC inhibitor 37.4 and Lamin A splicing inconclusive.
CCC1(C(=O)O)NC(c2cc(OC)ccc2O)C2C(=O)N(Cc3ccccc3)C(=O)C21 (centres undefined) was read as IMPase cell inh -1.1, HPGD block -0.9%, ALDH1A1 block 9.0%, KinaseGlo FLuc -3.5%, PNC inhibitor 33.9 and Lamin A splicing 1.3%.
For S=C(S)NCCN1CCNCC1 the results were HPGD block -17.9%, ALDH1A1 block -3.1%[13.5 µM] and KinaseGlo FLuc -6.2%[7.66 µM].
For C=CCN1CN(Cc2ccco2)CNC1=S the results were IMPase cell inh -1.7, HPGD block 2.2%, ALDH1A1 block -0.6%, KinaseGlo FLuc 4.2%, PNC inhibitor -0.9 and Lamin A splicing -1.0%.
Screening COc1ccc(C(C)=O)cc1CSc1nc2cc(Cl)ccc2o1 returned IMPase cell inh 9.0, HPGD block -26.0%, ALDH1A1 block 25.1µM*, KinaseGlo FLuc -2.1%, PNC inhibitor 35.0 and Lamin A splicing inconclusive.
For CCN1CCCc2cc(CN(CCN3CCOCC3)C(=S)Nc3ccccc3C)ccc21 the results were ALDH1A1 block 22.4µM*, KinaseGlo FLuc 0.9% and Lamin A splicing inconclusive.

Screening results (PubChem)
